Some compounds were tested as several samples or in several runs, with calls that do not always agree. The source made the active and inactive calls. The calls were made as follows: active = hit-call score of the fitted dose curve at least 0.9, where 1 is the maximum; inactive = score below 0.9.
How the values were obtained:
[1] = ATG_AP_1_CIS: Attagene CIS-FACTORIAL HepG2 Assay for human Activator Protein 1 (AP-1) (AID 2282931); conditions: HepG2 Attagene cis-factorial AP-1 reporter mRNA; actives raise or lower the signal
Method in brief: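 HepG2, transient cis-reporter transfection; 24 h; readout RT-PCR/CE fluorescence; DMSO baseline, gain and loss fitted.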

[2] = ATG_AP_2_CIS: Attagene CIS-FACTORIAL HepG2 Assay for human Activator Protein 2 (AP-2) (AID 2282932); conditions: HepG2 AP-2 cis-reporter, Attagene transcription factor profiling; actives raise or lower the signal
Method in brief: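 Step one: transient transfection of HepG2 with reporter transcription units. Step two: 24 h chemical exposure. Step three: RNA extraction, RT-PCR, labelled fragment analysis by capillary electrophoresis; DMSO serves as baseline.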

[3] = ATG_BRE_CIS: Attagene CIS-FACTORIAL HepG2 Assay for human Bone Morphogenetic Protein (BMP) Response Element (BRE) (AID 2282933); conditions: HepG2 BMP response element reporter, Attagene transcription factor profiling; actives raise or lower the signal
Method in brief: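 Multiplexed cis-reporter assay, HepG2, 24 h exposure. mRNA from reporter units quantified via RT-PCR/CE; DMSO baseline; bidirectional curve fit.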

[4] = target: Retinoic acid receptor alpha (Homo sapiens) (UniProt P10276); experiment: ATG_DR5_RAR_CIS: Attagene CIS-FACTORIAL HepG2 Assay for human Retinoic Acid Receptor Alpha (RARE), DR5 submotif (AID 2282934); conditions: HepG2 Attagene cis-factorial RARE DR5 reporter, mRNA; actives raise or lower the signal
Sequence of Retinoic acid receptor alpha (Homo sapiens) (P10276 whole entry, looked up): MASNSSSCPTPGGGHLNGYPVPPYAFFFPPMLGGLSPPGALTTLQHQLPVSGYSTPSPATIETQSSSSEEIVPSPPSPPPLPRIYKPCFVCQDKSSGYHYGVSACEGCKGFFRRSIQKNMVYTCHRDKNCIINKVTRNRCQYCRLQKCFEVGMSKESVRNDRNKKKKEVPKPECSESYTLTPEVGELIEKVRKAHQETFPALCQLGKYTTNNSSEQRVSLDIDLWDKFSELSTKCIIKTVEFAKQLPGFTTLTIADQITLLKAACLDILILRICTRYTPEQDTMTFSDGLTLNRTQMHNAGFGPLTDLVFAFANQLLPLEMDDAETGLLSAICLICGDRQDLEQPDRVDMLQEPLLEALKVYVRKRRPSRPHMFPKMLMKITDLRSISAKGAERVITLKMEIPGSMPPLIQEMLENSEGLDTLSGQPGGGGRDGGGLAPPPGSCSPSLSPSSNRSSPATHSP
Method in brief: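 Reporter transcripts from a DR5-regulated unit, measured via RT-PCR plus capillary electrophoresis, reflect endogenous RAR activity in transiently transfected human HepG2 liver cells. Exposure lasted 24 h; gain or loss of signal scored against DMSO.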

[5] = target: Transcription factor E2F1 (Homo sapiens) (UniProt Q01094); experiment: ATG_E2F_CIS: Attagene CIS-FACTORIAL HepG2 Assay for human E2F Transcription Factor 1 (AID 2282935); conditions: HepG2 Attagene cis-reporter, E2F reporter RNA transcripts; actives raise or lower the signal
Sequence of Transcription factor E2F1 (Homo sapiens) (Q01094 whole entry, looked up): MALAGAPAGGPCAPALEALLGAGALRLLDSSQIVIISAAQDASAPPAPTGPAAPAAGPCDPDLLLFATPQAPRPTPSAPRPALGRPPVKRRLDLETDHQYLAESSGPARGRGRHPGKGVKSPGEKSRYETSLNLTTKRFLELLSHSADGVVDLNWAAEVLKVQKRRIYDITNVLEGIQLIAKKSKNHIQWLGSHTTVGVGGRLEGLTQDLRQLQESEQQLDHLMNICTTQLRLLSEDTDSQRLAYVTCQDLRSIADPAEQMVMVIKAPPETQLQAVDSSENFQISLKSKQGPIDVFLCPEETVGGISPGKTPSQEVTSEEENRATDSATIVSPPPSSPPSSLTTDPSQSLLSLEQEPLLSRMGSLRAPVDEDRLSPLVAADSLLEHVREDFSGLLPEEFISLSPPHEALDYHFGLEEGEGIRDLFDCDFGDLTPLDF
Method in brief: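 Total RNA from 24 h-treated, reporter-transfected HepG2 cells undergoes DNase I treatment, oligo(dT) reverse transcription, PCR and 6-FAM primer extension before capillary electrophoresis.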

[6] = ATG_E_Box_CIS: Attagene CIS-FACTORIAL HepG2 Assay for human Enhancer Box (E-box) (AID 2282936); conditions: HepG2 E-box cis-reporter transcription, actives raise or lower the signal
Method in brief: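 DMSO served as negative control and baseline for bidirectional fitting. Human hepatoma HepG2 cells, transiently transfected with cis-reporter constructs, were dosed 24 h; reporter mRNA read by RT-PCR and capillary electrophoresis.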

[7] = ATG_M_61_CIS: Attagene CIS-FACTORIAL HepG2 Assay for M61 Transcription Factor (Internal Marker) (AID 2282937); conditions: HepG2 Attagene CIS-FACTORIAL M61 internal marker reporter; actives raise or lower the signal
Method in brief: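 Transfect HepG2 with MRTUs; dose 24 h; isolate RNA; reverse-transcribe with DNase I treatment; PCR-amplify, FAM-label and cut with HpaI for 2 h at 37 C; resolve by CE. Bidirectional fitting against DMSO.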

[8] = ATG_EGR_CIS: Attagene CIS-FACTORIAL HepG2 Assay for human Early Growth Response 1 (EGR1) (AID 2282938); conditions: HepG2 Attagene CIS-FACTORIAL EGR reporter mRNA; actives raise or lower the signal
Method in brief: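 After a 24 h treatment of transiently transfected HepG2 cells, total RNA was reverse-transcribed and reporter sequences PCR-amplified, labelled and run on capillary electrophoresis. Reporters sit under cis-regulatory promoters sensing endogenous factors.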

[9] = ATG_ERE_CIS: Attagene CIS-FACTORIAL HepG2 Assay for Estrogen Response Element (ERE) (AID 2282940); conditions: HepG2 ERE cis-reporter, Attagene RNA transcript; actives raise or lower the signal
Method in brief: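 Fluorescence of capillary-separated, FAM-labelled reporter cDNA fragments indicates reporter mRNA levels in HepG2 cells exposed to chemicals for 24 h. Transient transfection with cis-regulated units; data fitted in both directions against DMSO.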

[10] = ATG_Ets_CIS: Attagene CIS-FACTORIAL HepG2 Assay for human Erythroblast Transformation Specific (ETS) (AID 2282941); conditions: HepG2 ETS cis-reporter transcription, actives raise or lower the signal
Method in brief: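 HepG2 cells transiently transfected with cis-promoter reporter transcription units were dosed for 24 h; reporter mRNA was measured by RT-PCR, 6-FAM primer extension, HpaI digestion and capillary electrophoresis, with bidirectional fitting against DMSO baseline.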

[11] = target: Hepatocyte nuclear factor 3-beta (Homo sapiens) (UniProt Q9Y261); experiment: ATG_FoxA2_CIS: Attagene CIS-FACTORIAL HepG2 Assay for human Forkhead box A2 (FOXA2) (AID 2282942); conditions: HepG2 cis-reporter transcription factor activity, 24 h; actives raise or lower the signal
Sequence of Hepatocyte nuclear factor 3-beta (Homo sapiens) (Q9Y261 whole entry, looked up): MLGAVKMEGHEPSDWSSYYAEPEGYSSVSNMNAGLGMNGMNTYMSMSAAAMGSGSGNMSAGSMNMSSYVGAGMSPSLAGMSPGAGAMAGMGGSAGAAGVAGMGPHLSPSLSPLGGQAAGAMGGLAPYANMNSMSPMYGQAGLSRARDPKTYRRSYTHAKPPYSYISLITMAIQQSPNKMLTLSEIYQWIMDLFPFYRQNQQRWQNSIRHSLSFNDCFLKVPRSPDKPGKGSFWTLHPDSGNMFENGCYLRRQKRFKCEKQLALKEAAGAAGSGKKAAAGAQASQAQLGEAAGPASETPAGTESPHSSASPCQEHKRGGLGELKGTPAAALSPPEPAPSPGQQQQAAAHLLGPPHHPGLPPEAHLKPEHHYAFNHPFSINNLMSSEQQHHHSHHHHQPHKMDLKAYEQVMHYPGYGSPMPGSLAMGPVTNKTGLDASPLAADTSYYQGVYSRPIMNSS
Method in brief: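 24 h dosing of HepG2 bearing cis-reporter constructs; mRNA readout by RT-PCR/CE fluorescence; bidirectional fit, DMSO baseline.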

[12] = ATG_FoxO_CIS: Attagene CIS-FACTORIAL HepG2 Assay for human Forkhead box O (FoxO) (AID 2282943); conditions: HepG2 Attagene cis-reporter, FoxO element, mRNA; actives raise or lower the signal
Method in brief: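 Endogenous transcription factor activity read from multiplexed cis-promoter reporter transcripts in transiently transfected HepG2, 24 h after dosing. Reporter RNA measured via RT-PCR plus capillary electrophoresis of FAM-labeled products; gain or loss relative to DMSO.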

[13] = ATG_GATA_CIS: Attagene CIS-FACTORIAL HepG2 Assay for human GATA Binding Protein (AID 2282944); conditions: HepG2 GATA cis-element reporter, Attagene multiplex mRNA; actives raise or lower the signal
Method in brief: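 After transfecting HepG2 cells with multiple cis-regulated reporter units, chemicals are dosed for 24 h; isolated RNA undergoes RT-PCR and fluorescent labeling before capillary electrophoresis, with activity expressed against DMSO.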

[14] = ATG_GLI_CIS: Attagene CIS-FACTORIAL HepG2 Assay for human Zinc Finger Protein GLI1 (AID 2282945); conditions: HepG2, Attagene cis-factorial reporter mRNA, GLI element; actives raise or lower the signal
Method in brief: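 Bidirectional curve fits relative to DMSO, using reporter mRNA levels from RT-PCR plus capillary electrophoresis. Cells were HepG2 transiently carrying cis-regulated reporter constructs, harvested 24 h after dosing.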

[15] = target: Bile acid receptor (Homo sapiens) (UniProt Q96RI1); experiment: ATG_IR1_CIS: Attagene CIS-FACTORIAL HepG2 Assay for human Nuclear Receptor Subfamily 1 Group H Member 4 (NR1H4), IR1 submotif (AID 2282946); conditions: IR1 reporter transcription, actives raise or lower the signal
Sequence of Bile acid receptor (Homo sapiens) (Q96RI1 whole entry, looked up, the tested form may be a part): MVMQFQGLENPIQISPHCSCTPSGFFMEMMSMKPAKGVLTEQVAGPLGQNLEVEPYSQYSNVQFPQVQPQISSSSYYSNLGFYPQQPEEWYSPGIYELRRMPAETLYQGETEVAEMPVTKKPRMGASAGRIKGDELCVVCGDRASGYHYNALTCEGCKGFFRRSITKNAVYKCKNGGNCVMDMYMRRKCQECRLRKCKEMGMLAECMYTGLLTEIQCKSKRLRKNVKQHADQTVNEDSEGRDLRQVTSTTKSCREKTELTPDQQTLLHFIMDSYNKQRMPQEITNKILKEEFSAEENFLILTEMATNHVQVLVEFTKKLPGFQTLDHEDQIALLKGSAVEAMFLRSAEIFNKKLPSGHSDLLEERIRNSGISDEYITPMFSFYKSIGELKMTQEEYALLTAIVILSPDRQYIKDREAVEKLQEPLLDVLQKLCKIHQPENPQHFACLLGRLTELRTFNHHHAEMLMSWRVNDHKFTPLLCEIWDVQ
Method in brief: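 Cells (human HepG2) carry transiently transfected cis-promoter reporter transcription units. Compounds are incubated 24 h, total RNA is reverse-transcribed and amplified, and labelled fragments are resolved by capillary electrophoresis. Curves use DMSO as baseline.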

[16] = ATG_GRE_CIS: Attagene CIS-FACTORIAL HepG2 Assay for human Glucocorticoid Response Elements (GRE) (AID 2282947); conditions: HepG2 GRE cis-reporter, Attagene multiplex mRNA; actives raise or lower the signal
Method in brief: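 Assay uses human hepatoma HepG2 cells transfected with cis-promoter reporter units, exposed 24 h. mRNA from reporters detected by RT-PCR plus capillary electrophoresis; DMSO serves as negative control and baseline.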

[17] = ATG_ISRE_CIS: Attagene CIS-FACTORIAL HepG2 Assay for human Interferon Regulatory Factor 1 (IRF1) binding to an Interferon-Stimulated Response Element (ISRE) (AID 2282948); conditions: HepG2 ISRE cis-reporter (Attagene), mRNA transcription readout; actives raise or lower the signal
Method in brief: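 HepG2 cells transiently transfected with multiplexed cis-promoter reporter units; after 24 h compound exposure, reporter mRNA quantified by RT-PCR, FAM labelling, HpaI digestion and capillary electrophoresis. Bidirectional fit versus DMSO baseline.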

[18] = ATG_M_06_CIS: Attagene CIS-FACTORIAL HepG2 Assay for M06 Transcription Factor (Internal Marker) (AID 2282950); conditions: HepG2 Attagene CIS-FACTORIAL M06 internal marker reporter; actives raise or lower the signal
Method in brief: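 HepG2 liver cells, 24 h exposure. Reporter transcripts from transfected cis-element constructs quantified by RT-PCR/capillary electrophoresis fluorescence. Bidirectional curve fit against DMSO.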

[19] = ATG_M_32_CIS: Attagene CIS-FACTORIAL HepG2 Assay for M32 Transcription Factor (Internal Marker) (AID 2282949); conditions: HepG2 Attagene cis-factorial M32 reporter, mRNA; actives raise or lower the signal;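 also: background control marker of the multiplexed CIS panel rather than a real target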
Method in brief: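 Internal background marker read-out: RT-PCR/capillary electrophoresis fluorescence of reporter transcripts from transiently transfected HepG2 cells after 24 h chemical exposure. Activity fitted bidirectionally relative to DMSO negative control.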

[20] = ATG_M_19_CIS: Attagene CIS-FACTORIAL HepG2 Assay for M19 Transcription Factor (Internal Marker) (AID 2282939); conditions: HepG2 Attagene CIS-FACTORIAL M19 internal marker reporter; actives raise or lower the signal
Method in brief: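 Signals come from fluorescence of labelled reporter-specific PCR fragments resolved by capillary electrophoresis, following 24 h treatment of HepG2 cells transfected with cis-promoter reporter units; activity was fitted in both directions relative to DMSO.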

Measured: AC50

Nc1c(Oc2ccccc2)cc(O)c2c1C(=O)c1ccccc1C2=O
active: [3] 13.2 µM
not listed: [19] | [20]
inactive: all other assays above

O=C=Nc1ccc(Cl)cc1
active: [12] 162 µM
not listed: [13] | [15] | [16] | [20]
inactive: all other assays above

Clc1cccc(Cl)c1
not listed: [9] | [15] | [19]
inactive: all other assays above

CCOP(=S)(OCC)SCS(=O)(=O)C(C)(C)C
active: [15] 34.8 µM
not listed: [13]
inactive: all other assays above

Cc1cc(Cl)ccc1OCCCC(=O)O
not listed: [9]
inactive: all other assays above

C#C[C@]1(O)CC[C@H]2[C@@H]3CCC4=CC(=O)CC[C@]4(C)[C@H]3CC[C@@]21C
not listed: [9] | [18]
inactive: all other assays above

N#Cc1ccccc1Cl
not listed: [9] | [13]
inactive: all other assays above

CC(C)(c1ccc(O)c(-c2ccccc2)c1)c1ccc(O)c(-c2ccccc2)c1
active: [8] 5.2 µM
not listed: [20]
inactive: all other assays above

Oc1c(Br)cc(Br)cc1Br
active: [1] 27.7 µM | [3] 126 µM | [6] 30.4 µM | [8] 31.9 µM | [9] 24.9 µM
not listed: [13] | [15] | [16] | [20]
inactive: all other assays above

CCCCOC(C)=O
inactive: [1] | [2] | [3] | [4] | [5] | [6] | [7] | [20] | [9] | [10] | [11] | [12] | [13] | [14] | [15] | [17] | [19] | [18]
active: [13] 154 µM

CCN(CC)C(=O)C(Cl)=C(C)OP(=O)(OC)OC
not listed: [13] | [15]
inactive: all other assays above

COC(=O)Nc1cccc(OC(=O)Nc2cccc(C)c2)c1
not listed: [9]
inactive: all other assays above

C=CCCl
not listed: [13] | [15] | [19] | [20]
inactive: all other assays above

OCCN(CCO)CCO
not listed: [9] | [15] | [16]
inactive: all other assays above

O=C(CBr)c1ccc(O)cc1
not listed: [9] | [18] | [20]
inactive: all other assays above

Reference: PubChem BioAssay (EPA / NIEHS)
